Fluorescence fold increase data for 27 compounds are collected here from PubChem BioAssay AID709 (SRMLSC, 2007).

Screen size: about 65,000 compounds; about 3,600 (5.5%) were called active. The entries come from a sample that favours actives as a whole. Unmarked numbers belong to inactive results.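 How the source made its calls: active means at 10 µM, mean starting fluorescence two-fold or more over control wells; inactive means the rest.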

The nature of this test: intrinsic fluorescence of library compounds, ex339/em460 – biochemical, MLSMR library, data from DPM-DC assay, artefact control, profiling panel (AID 709).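 Further: signal is the first read of a kinetic run.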 The conditions noted are these: compound autofluorescence, ex339/em460 nm, NADH buffer; at 10 µM; hits give high values; 1 = no-compound wells, NADH background.
Turning to `O=C(CSc1nc(-c2ccco2)cc(C(F)(F)F)n1)NCc1cccs1`, the fluorescence fold increase was 1.14.

Turning to `COC(=O)C(C)C1Sc2ccccc2NC1=O` (configuration not stated), the fluorescence fold increase was 1.01.

`CCCC(=O)N(CCc1ccccc1)Cc1nc2ccccc2c(=O)[nH]1`: the fluorescence fold increase was 1.13. As for `COC(=O)C(NC(C)=O)(Nc1nc2c(s1)CCCC2)C(F)(F)F` (configuration not stated), the fluorescence fold increase was 1.04.

Regarding `CC1(C)Cc2cccc(OCC(=O)Nc3nccs3)c2O1`, the fluorescence fold increase was 1.08. For the compound `COC(=O)C(C)Sc1ccc2nnc(-c3cccc(F)c3)n2n1` (configuration not stated), the fluorescence fold increase was 2.06 (active). As for `O=C(NCc1ccccn1)Nc1ccc(F)cc1`, the figure is 1.14; as for `OCc1n[nH]c(CO)n1`, 1.04. The figure for `Cc1cccc(N=C2NC(=O)CS2)c1C` is 1.01; for `CC1(C)Oc2ccc3ccc(=O)oc3c2/C(=C/NCCO)C1=O` it is 1.05. In the case of `CCOC(=O)N1CCN(C(=O)c2ccc(S(=O)(=O)c3ccc(C)cc3)c(NC(C)=O)c2)CC1`, the fluorescence fold increase is 1.2. As for `Cc1cccc(OCc2nnc(SCn3nnc4ccccc4c3=O)o2)c1`, the fluorescence fold increase is 1.07. The figure for `COc1ccc(OC)c(C(=O)CSc2nnc(-c3cccs3)o2)c1` is 3.64 (active). As for `CCOC(=O)c1[nH]c2ccc(OC)cc2c1NC(=O)CCN1CCN(Cc2ccccc2)CC1`, the fluorescence fold increase is 2.37 (active). As for `Cc1ccc(S(=O)(=O)NC(C)C(=O)Nc2ccccc2C(=O)N2CCCC2)cc1` (configuration not stated), the figure is 1.1.

For `O=C(CSc1nnc(-c2ccc(NS(=O)(=O)c3ccccc3)cc2)o1)NCC1CCCO1` (configuration not stated), the fluorescence fold increase is 1.01. For `O=C(CC1OC(=O)c2ccccc21)NC1CCCCC1` (configuration not stated), the fluorescence fold increase was 1.08. As for `COc1ccc(S(=O)(=O)N(CCCN2CCCC2=O)Cc2cc3c(C)ccc(C)c3[nH]c2=O)cc1`, the figure is 1.97.

For the compound `C=C(Br)Cn1c(CCCC)nc2ccccc21`, the fluorescence fold increase was 1.05. As for `CNC(=O)NCCN1CCCC1=O`, the figure is 1.05.

`O=C(CCOc1ccccc1)NCc1ccccc1`: the fluorescence fold increase was 1. As for `CCN(CC)c1ccc2cc(C(=O)O)c(=O)oc2c1`, the figure is 2.71 (active). As for `CCc1nc(Nc2ccc3nccnc3c2)c2oc3ccccc3c2n1`, the figure is 2.54 (active); as for `Cc1cc(NC(=O)c2cccc(N3C(=O)CCC3=O)c2)no1`, 1.09; as for `COc1ccc(S(=O)(=O)N2CCCC2)c(C)c1C`, 1.06. `Cn1c2ccccc2c2c(C(=O)N3CCN(c4ccc(F)cc4)CC3)cn(C3CCCC3)c(=O)c21`: the fluorescence fold increase was 1.57.

As for `Cn1c(=NC(=O)c2ccco2)sc2cccc(F)c21`, the fluorescence fold increase is 1.85.
